{"source": "PubChem BioAssay (NCATS)", "note": "Values without a mark were called inactive. The call rests on the fitted dose curve; in most records, active means well fitted curve in the direction sought with a large enough effect; inconclusive means small, poorly fitted or top-dose-only effect, or another doubt; inactive means no such curve, though single readings can be large; an effect the other way counts as inactive or inconclusive.", "data": [{"assay": "MultiTox-Fluor Cytotoxicity Assay - LYMP1-003 - Dead Cells (AID 961);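 further: 0% = DMSO and 100% = tetraoctylammonium bromide; nearly all actives have a fitted effect of over 70% in size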", "settings": "LYMP1-003 lymphoblastoid cells, dead-cell protease fluorescence; series mostly up to 92.2 µM; cytotoxicity (dead cells): at the top concentration", "method_in_brief": "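Acute toxicity is scored as increased dead-cell protease activity in human lymphoblastoid LYMP1-003 cells after 16 h compound exposure in complete culture medium. Activity is normalized to DMSO basal and 15 uM tetraoctylammonium bromide as full response.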", "units": {"cytotoxicity (dead cells)": "%"}, "values": [{"smiles": "CCN(C(=O)N(CC)c1ccccc1)c1ccccc1", "cytotoxicity (dead cells)": 11}, {"smiles": "CCNc1cc(O)ccc1C", "cytotoxicity (dead cells)": -9.31}, {"smiles": "Cc1ccc(C(=O)O)cc1", "cytotoxicity (dead cells)": 8.27}, {"smiles": "C=Cc1ccccn1", "cytotoxicity (dead cells)": 1.21}, {"smiles": "CC(C)C(C)C", "cytotoxicity (dead cells)": -2.11}, {"smiles": "CCCCC(=O)N(C)C", "cytotoxicity (dead cells)": 8.1}, {"smiles": "Nc1cc(S(=O)(=O)O)ccc1O", "cytotoxicity (dead cells)": -4.36}, {"smiles": "O=C1OC(=O)c2c(Br)c(Br)c(Br)c(Br)c21", "cytotoxicity (dead cells)": -11.3}, {"smiles": "Cc1cccc2sc(N)nc12", "cytotoxicity (dead cells)": -0.376}, {"smiles": "CN(C)c1cccc(O)c1", "cytotoxicity (dead cells)": 5.32}, {"smiles": "BrC(Br)C(Br)Br", "cytotoxicity (dead cells)": -5.14}, {"smiles": "CC(=O)c1ccccn1", "cytotoxicity (dead cells)": -0.959}, {"smiles": "O=P(O)(OCc1ccccc1)OCc1ccccc1", "cytotoxicity (dead cells)": -13.8}, {"smiles": "CC(N)CN", "note": "(centres undefined)", "cytotoxicity (dead cells)": 2.68}, {"smiles": "OC1CCCC1", "cytotoxicity (dead cells)": -3.89}, {"smiles": "Cc1ccc(N(C)C)cc1", "cytotoxicity (dead cells)": -13.4}, {"smiles": "OCCO", "cytotoxicity (dead cells)": 2.82}, {"smiles": "Cc1ccc2nc(-c3ccc(N)cc3)sc2c1S(=O)(=O)O", "cytotoxicity (dead cells)": -9.14}, {"smiles": "CCOC(=O)OCC", "cytotoxicity (dead cells)": -2.99}, {"smiles": "Nc1cccc(C(F)(F)F)c1", "cytotoxicity (dead cells)": -10.4}, {"smiles": "ClCCl", "cytotoxicity (dead cells)": 2.04}, {"smiles": "CN(C)CCCCl", "cytotoxicity (dead cells)": 0.894}, {"smiles": "CC(=O)c1cccc([N+](=O)[O-])c1", "cytotoxicity (dead cells)": 4}, {"smiles": "O=C(O)c1ccccc1Cl", "cytotoxicity (dead cells)": -4.32}, {"smiles": "CSCCC=O", "cytotoxicity (dead cells)": -8.69}, {"smiles": "C=C(C)OC(C)=O", "cytotoxicity (dead cells)": -1.95}, {"smiles": "C1CCCC1", "cytotoxicity (dead cells)": -8.9}, {"smiles": "CCCCCCCCC/C=C/CC1CC(=O)OC1=O", "note": "(centres undefined)", "cytotoxicity (dead cells)": 5.6}, {"smiles": "Cc1cc(C)cc(O)c1", "cytotoxicity (dead cells)": 0.0345}, {"smiles": "CCC(O)C(C)(C)C", "note": "(centres undefined)", "cytotoxicity (dead cells)": -1.59}, {"smiles": "CCCCCCCCC", "cytotoxicity (dead cells)": -7.36}, {"smiles": "CC(=O)c1nccs1", "cytotoxicity (dead cells)": 3.48}, {"smiles": "Clc1ccc(Cl)c(Cl)c1Cl", "cytotoxicity (dead cells)": 2.08}, {"smiles": "CC/C=C/C#N", "cytotoxicity (dead cells)": -3.26}, {"smiles": "NC(=S)NNC(N)=S", "cytotoxicity (dead cells)": -16.2}, {"smiles": "Cc1ccc(C(C)(C)C)cc1", "cytotoxicity (dead cells)": -7.1}, {"smiles": "O=Cc1cccc(Br)c1", "cytotoxicity (dead cells)": 4.63}, {"smiles": "Cc1ccc(C)c(N)c1", "cytotoxicity (dead cells)": -2.32}, {"smiles": "CC(C)c1ccccc1", "cytotoxicity (dead cells)": -14.6}]}, {"assay": "MultiTox-Fluor Cytotoxicity Assay - LYMP1-003 - Live Cells (AID 962);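 further: cells exposed to compound for 16 hours at 37 °C; 0% = DMSO only and full loss = 92 µM tetraoctylammonium bromide; cytotoxic hits lower the live-cell protease signal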", "settings": "LYMP1-003 lymphoblastoid cells, MultiTox-Fluor live-cell protease fluorescence; series mostly up to 92.2 µM; activity change, negative = fewer live cells: at the top concentration", "method_in_brief": "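Readout: live-cell fluorescence (Ex/Em=405/510) from GF-AFC cleavage after 60 min MultiTox-Fluor reagent at room temperature. Lymphoblastoid LYMP1-003 cells, 16 hr compound treatment, 37 C. Concentration-response fitted to standard Hill equation for AC50.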", "units": {"activity change, negative = fewer live cells": "%"}, "values": [{"smiles": "CCN(C(=O)N(CC)c1ccccc1)c1ccccc1", "activity change, negative = fewer live cells": -4.28}, {"smiles": "CCNc1cc(O)ccc1C", "activity change, negative = fewer live cells": -8.17}, {"smiles": "Cc1ccc(C(=O)O)cc1", "activity change, negative = fewer live cells": -2.88}, {"smiles": "C=Cc1ccccn1", "activity change, negative = fewer live cells": -0.101}, {"smiles": "CC(C)C(C)C", "activity change, negative = fewer live cells": -7.4}, {"smiles": "CCCCC(=O)N(C)C", "activity change, negative = fewer live cells": 1.14}, {"smiles": "Nc1cc(S(=O)(=O)O)ccc1O", "activity change, negative = fewer live cells": -4.4}, {"smiles": "O=C1OC(=O)c2c(Br)c(Br)c(Br)c(Br)c21", "activity change, negative = fewer live cells": 3.62}, {"smiles": "Cc1cccc2sc(N)nc12", "activity change, negative = fewer live cells": -1.29}, {"smiles": "CN(C)c1cccc(O)c1", "activity change, negative = fewer live cells": 1.26}, {"smiles": "BrC(Br)C(Br)Br", "activity change, negative = fewer live cells": -4.84}, {"smiles": "CC(=O)c1ccccn1", "activity change, negative = fewer live cells": -1.61}, {"smiles": "O=P(O)(OCc1ccccc1)OCc1ccccc1", "activity change, negative = fewer live cells": 3.99}, {"smiles": "CC(N)CN", "note": "(centres undefined)", "activity change, negative = fewer live cells": -2.71}, {"smiles": "OC1CCCC1", "activity change, negative = fewer live cells": -6.63}, {"smiles": "Cc1ccc(N(C)C)cc1", "activity change, negative = fewer live cells": -5.94}, {"smiles": "OCCO", "activity change, negative = fewer live cells": -1.85}, {"smiles": "Cc1ccc2nc(-c3ccc(N)cc3)sc2c1S(=O)(=O)O", "activity change, negative = fewer live cells": -7.45}, {"smiles": "CCOC(=O)OCC", "activity change, negative = fewer live cells": -1.32}, {"smiles": "Nc1cccc(C(F)(F)F)c1", "activity change, negative = fewer live cells": -2.37}]}]}
